What is called inhibition is the drop in the measured response relative to a control, in per cent.

The target of test [1] is 6-phosphogluconate dehydrogenase, decarboxylating (Homo sapiens) (UniProt P52209). Kind of test: 6PGD enzyme inhibitors, primary screen, biochemical, human, recombinant enzyme, NADPH absorbance (AID 1159550). The following applies: recombinant 6PGD, NADPH absorbance 341 nm; at 10 µM; stronger effect = higher value.
A short description of test [2]: differential killing of epithelial or mesenchymal cells, primary screen, imaging, PC-3E GFP, TEM4-18 mCherry, co-culture (AID 1345086;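 active = compounds killing one labelled cell type while sparing the other, by normalised counts and ratio limits, not self-fluorescent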;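 as to all read-outs here: cells exposed to compound for 72 h before imaging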;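 as to red/green cell ratio (normalised): normalised mesenchymal count divided by normalised epithelial count so high means epithelial killing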). The following applies: imaging cell counts, at 1 µM; for red/green cell ratio (normalised): actives lie on both sides, counts scaled to control wells, 1 = unselective.
Test [3] deals with Mitogen-activated protein kinase 7 (Homo sapiens) (UniProt Q13164). In words: ERK5 transactivation activators in reporter cells, primary screen, cell-based, HTS (AID 1508626;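 active = luciferase signal above three times the same-plate solvent-only control wells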;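 also: luciferase driven by Gal4-ERK5 fusion binding five Gal4 sites before minimal TATA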). Particulars: HeLa Gal4-ERK5 transactivation, 18 h, at 5 µM, stronger effect = higher value.
Where [4] appears, read: measured here: epithelial PC-3E GFP cell survival.
Where [5] appears, read: measured here: mesenchymal TEM4-18 mCherry cell survival.

The source made the active and inactive calls.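 The calls were made as follows, unless noted: active = at least 20% inhibition of 6-phosphogluconate dehydrogenase activity; inactive = the rest.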

Mitogen-activated protein kinase 7 (Homo sapiens), sequence (Q13164 whole entry, looked up, the tested form may be a part): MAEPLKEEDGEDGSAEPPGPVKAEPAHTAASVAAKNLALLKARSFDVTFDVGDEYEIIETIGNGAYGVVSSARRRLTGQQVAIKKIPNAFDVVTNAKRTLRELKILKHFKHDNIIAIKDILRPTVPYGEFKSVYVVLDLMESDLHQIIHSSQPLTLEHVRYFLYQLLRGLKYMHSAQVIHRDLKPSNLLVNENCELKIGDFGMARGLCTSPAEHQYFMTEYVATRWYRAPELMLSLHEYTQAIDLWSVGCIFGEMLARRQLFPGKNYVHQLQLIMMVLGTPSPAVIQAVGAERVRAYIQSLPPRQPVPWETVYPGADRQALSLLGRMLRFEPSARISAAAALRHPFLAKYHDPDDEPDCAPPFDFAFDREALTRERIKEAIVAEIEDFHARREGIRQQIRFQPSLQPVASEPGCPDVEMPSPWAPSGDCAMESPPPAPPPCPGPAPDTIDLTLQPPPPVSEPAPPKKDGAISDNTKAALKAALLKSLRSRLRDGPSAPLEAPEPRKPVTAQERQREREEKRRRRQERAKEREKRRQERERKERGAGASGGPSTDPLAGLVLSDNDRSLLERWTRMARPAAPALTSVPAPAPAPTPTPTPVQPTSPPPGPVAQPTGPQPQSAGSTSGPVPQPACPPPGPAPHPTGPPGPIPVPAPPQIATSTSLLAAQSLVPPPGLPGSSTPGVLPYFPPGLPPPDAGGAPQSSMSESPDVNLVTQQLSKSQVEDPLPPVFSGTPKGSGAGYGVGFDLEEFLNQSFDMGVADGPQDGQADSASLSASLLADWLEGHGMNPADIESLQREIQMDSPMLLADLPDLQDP
6-phosphogluconate dehydrogenase, decarboxylating (Homo sapiens), sequence (P52209 whole entry, looked up): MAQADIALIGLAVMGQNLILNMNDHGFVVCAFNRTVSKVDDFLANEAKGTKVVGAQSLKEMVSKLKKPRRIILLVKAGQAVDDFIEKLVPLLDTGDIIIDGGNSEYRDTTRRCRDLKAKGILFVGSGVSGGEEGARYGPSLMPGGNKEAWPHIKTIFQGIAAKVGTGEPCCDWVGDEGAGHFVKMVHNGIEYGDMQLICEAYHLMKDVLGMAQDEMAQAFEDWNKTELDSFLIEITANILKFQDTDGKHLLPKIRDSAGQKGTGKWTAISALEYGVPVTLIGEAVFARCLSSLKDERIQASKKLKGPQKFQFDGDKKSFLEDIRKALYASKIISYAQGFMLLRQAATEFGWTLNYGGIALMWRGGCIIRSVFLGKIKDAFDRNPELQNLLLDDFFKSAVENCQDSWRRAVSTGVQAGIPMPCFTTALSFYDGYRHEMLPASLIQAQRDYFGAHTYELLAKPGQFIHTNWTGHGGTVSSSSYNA

Take `COC(=O)c1c(C)cc(OC(=O)c2c(C)cc(O)c(C=O)c2O)c(C)c1O`: in test [1], the inhibition was 1.13% (inactive). Besides, in test [2], the red/green cell ratio (normalised) was 0.78 (inactive). Moreover, the normalised cell number stood at 1.24 in test [2] (setting [4]) and 0.97 in test [2] (setting [5]). Also, the luciferase signal in test [3] is 12 AU (inactive).
The corresponding values for `COC1(C)CCC2OC2(C)CCC2C1CC2(C)C` (stereo not given) are 10.7% (inactive), 1.21 (inactive), 0.76, 0.91 and 80 AU (inactive).
As to `COc1cc2ccc(=O)oc2c(OC)c1OC`, in test [1], the inhibition is 1.65% (inactive). Moreover, the red/green cell ratio (normalised) in test [2] was 0.93 (inactive). In addition, the normalised cell number is 0.81 in test [2] (setting [4]) and 0.75 in test [2] (setting [5]). The luciferase signal in test [3] is 16 AU (inactive).
With `C=C1C2CC[C@@]3(C)[C@H](c4ccoc4)OC(=O)C[C@]13O[C@H]1CC(O)C(C)(C)C(CC(=O)OC)[C@@]21C` (stereo not given in full), the inhibition in test [1] is 24.1% (active). The red/green cell ratio (normalised) in test [2] was 1.02 (inactive). Also, the normalised cell number in test [2] (setting [4]) is 0.98; in test [2] (setting [5]), 1. For the same compound, the luciferase signal in test [3] was 16 AU (inactive).
For `O=C(O)c1cc2cc(Cl)ccc2[nH]1`, the inhibition in test [1] is -0.282% (inactive). For the same compound, the red/green cell ratio (normalised) in test [2] is 1 (inactive). Besides, the normalised cell number in test [2] (setting [4]) and in test [2] (setting [5]) was 1.21 in each case. Further, the luciferase signal in test [3] was 52 AU (inactive).
On to `COc1cc(O)c(C(=O)c2ccccc2)cc1O`, for which the inhibition in test [1] is -3.44% (inactive). Moreover, the red/green cell ratio (normalised) in test [2] was 0.89 (inactive). Also, the normalised cell number was 1.31 in test [2] (setting [4]) and 1.17 in test [2] (setting [5]). For the same compound, in test [3], the luciferase signal was 48 AU (inactive).
Regarding `CC(C)=CCc1c(O)cc2oc(C)cc(=O)c2c1O`, the inhibition in test [1] was 8.51% (inactive). In addition, in test [2], the red/green cell ratio (normalised) was 0.93 (inactive). The normalised cell number in test [2] (setting [4]) amounted to 1.18; in test [2] (setting [5]) it was 1.1. The luciferase signal in test [3] is 52 AU (inactive).
Consider `Cc1ccc2c(c1)CC[C@H]1CC(=O)CC[C@]21C`, for which the inhibition in test [1] is -2.97% (inactive). For the same compound, the red/green cell ratio (normalised) in test [2] was 1.02 (inactive). Besides, the normalised cell number in test [2] (setting [4]) turned out to be 1.12; in test [2] (setting [5]), 1.14. The luciferase signal in test [3] was 16 AU (inactive).
The matching figures for `O=C(Oc1cc(O)cc2c1C[C@@H](OC(=O)c1cc(O)c(O)c(O)c1)[C@@H](c1cc(O)c(O)c(O)c1)O2)c1cc(O)c(O)c(O)c1`: 10.8% (inactive), 1.04 (inactive), 0.96, 0.99 and 44 AU (inactive).
As for `COc1ccc2c(c1OC)OC[C@@H](c1ccc(OC)c(OC)c1OC)C2`, the inhibition in test [1] is -2.69% (inactive). Further, the red/green cell ratio (normalised) in test [2] is 0.93 (inactive). Moreover, the values for the normalised cell number in test [2] (setting [4]) and in test [2] (setting [5]) were 0.93 and 0.86, respectively. The luciferase signal in test [3] was 96 AU (inactive).
The corresponding values for `CCOc1cccc(C(=O)c2ccc(O)c(O)c2O)c1` are 11.3% (inactive), 0.95 (inactive), 1.01, 0.96 and 116 AU (inactive).
The corresponding values for `C=C1C(N)CC2CC1C2(C)C` (stereo not given) are 16.7% (inactive), 1.05 (inactive), 1.09, 1.15 and 60 AU (inactive).
The corresponding values for `CC1(C)CC2C1CCC1(C)OC2(C)CCC1O` (stereo not given) are 12.8% (inactive), 1.07 (inactive), 0.96, 1.03 and 100 AU (inactive).
Regarding `CC1=CCc2c(cc3oc(C)cc(=O)c3c2O)OC1`, the inhibition in test [1] is 0.892% (inactive). The red/green cell ratio (normalised) in test [2] is 1.1 (inactive). Besides, the results for the normalised cell number in test [2] (setting [4]) and in test [2] (setting [5]) were 1.02 and 1.12, respectively. Moreover, the luciferase signal in test [3] was 16 AU (inactive).
Take `O=c1cc(-c2cc(O)c(O)c(O)c2)oc2cc(O)cc(O)c12`: in test [1], the inhibition was 5.62% (inactive). Besides, in test [2], the red/green cell ratio (normalised) was 1.14 (inactive). In addition, the normalised cell number in test [2] (setting [4]) worked out at 0.99; in test [2] (setting [5]), 1.12. In addition, the luciferase signal in test [3] was 72 AU (inactive).
The matching figures for `CC(=O)Oc1ccc2c(c1OC(C)=O)OCC1(O)Cc3c(cc(OC(C)=O)c(OC(C)=O)c3OC(C)=O)C21` (stereo not given): 18.4% (inactive), 0.84 (inactive), 1.08, 0.91 and 44 AU (inactive).
The corresponding values for `CC12CCCC(O)(C1)C1CC(C)(C)C1CC2` (stereo not given) are -1.62% (inactive), 0.85 (inactive), 1.27, 1.07 and 128 AU (inactive).
Turning to `Nc1ccccc1C(=O)CC(N)C(=O)O` (stereo not given), the inhibition in test [1] was -2.44% (inactive). In addition, the red/green cell ratio (normalised) in test [2] is 1.23 (inactive). The normalised cell number in test [2] (setting [4]) stood at 0.56; in test [2] (setting [5]), 0.69. The luciferase signal in test [3] was 68 AU (inactive).
The matching figures for `CC(=O)O[C@H]1C[C@@H](OC(C)=O)C(C)(C)C2C[C@@H](OC(C)=O)[C@@]3(C)C4=CC(=O)O[C@@H](c5ccoc5)[C@]4(C)CCC3[C@]21C` (stereo not given in full): 0.0743% (inactive), 1.01 (inactive), 1, 1.01 and 16 AU (inactive).
The corresponding values for `CC(=O)O[C@@H]1CC2C(C)(CC[C@H](O)C2(C)C)C2CC[C@]3(C)C(=CC(=O)O[C@H]3c3ccoc3)C21C` (stereo not given in full) are 0.669% (inactive), 1.03 (inactive), 1.07, 1.1 and 16 AU (inactive).
The corresponding values for `COc1cc(O)cc(OC)c1OC` are -0.756% (inactive), 1.04 (inactive), 1.01, 1.04 and 20 AU (inactive).
As to `CCCCC[C@H](CC(=O)O)C(=O)O`, the inhibition in test [1] was 0.671% (inactive). In test [2], the red/green cell ratio (normalised) is 0.96 (inactive). Also, the normalised cell number in test [2] (setting [4]) was determined as 0.99; in test [2] (setting [5]), 0.94. Further, the luciferase signal in test [3] was 40 AU (inactive).
Regarding `COc1ccc2c(c1)OC[C@@H](Cc1ccc(OC)c(OC)c1)[C@H]2O`, the inhibition in test [1] is 15.8% (inactive). The red/green cell ratio (normalised) in test [2] was 1.09 (inactive). Further, the normalised cell number in test [2] (setting [4]) turned out to be 0.98; in test [2] (setting [5]), 1.07. Moreover, in test [3], the luciferase signal was 76 AU (inactive).
The corresponding values for `CC(C)=CCC/C(C)=C/CC/C(C)=C/CO` are 1.99% (inactive), 0.89 (inactive), 1.03, 0.91 and 88 AU (inactive).
For the compound `N[C@@H](C(=O)O)[C@@H](O)[C@H](O)[C@H](O)CO`, the inhibition in test [1] is 9.87% (inactive). In test [2], the red/green cell ratio (normalised) is 1.16 (inactive). The results for the normalised cell number in test [2] (setting [4]) and in test [2] (setting [5]) were 1.02 and 1.18, respectively. The luciferase signal in test [3] was 108 AU (inactive).
The matching figures for `CCc1ccc2c(O)c3c(cc2c1C(=O)OC)C(=O)c1c(O)ccc(O)c1C3=O`: -5.67% (inactive), 0.83 (inactive), 1.11, 0.92 and 44 AU (inactive).

(Values after PubChem BioAssay.)
